Vaccinia Venus: qHTS for Stage-Specific Inhibitors of Vaccinia Orthopoxvirus: Venus Reporter Primary qHTS; Vaccinia virus Venus reporter expression, fluorescence; Potency, µM (titrated, usually from 36.5 µM), for inactives: at the top dose activity change, negative = inhibition, most hits filed as inhibitors; 330,000 tested, 0.46% active; calls by dose curve; tested in A549 cells; further: potency means the concentration at half of the fitted maximal effect; on the % scale 0 is the no-effect control and ±100 the full control effect; nearly all actives have a fitted effect of over 30% in size
Marburg entry inh: qHTS for inhibitors of binding or entry into cells for Marburg Virus; Marburg virus pseudotyped entry inhibition, cell reporter; Potency, µM (doses to about 37.8 µM), for inactives: top-dose activity change, negative = inhibition, actives largely listed as inhibitors; 300,000 tested, 1.8% active; AID 540276, 2011; calls by dose curve; tested in HEK293 cells; further: potency means the concentration at half of the fitted maximal effect; on the % scale 0 is the no-effect control and ±100 the full control effect
VACV mCherry inh: qHTS for Stage-Specific Inhibitors of Vaccinia Orthopoxvirus: mCherry Reporter Primary qHTS; Vaccinia virus mCherry reporter infection, fluorescence; Potency, µM (series often up to 36.5 µM), for inactives: top-dose activity change, negative = inhibition, hits mostly inhibitors; AID 720579, 2013; 310,000 tested, 0.63% active; calls by dose curve; tested in A549 cells; further: potency means the concentration at half of the fitted maximal effect; on the % scale 0 is the no-effect control and ±100 the full control effect; nearly all actives have a fitted effect of over 35% in size
LASV entry inh: qHTS for Inhibitors of binding or entry into cells for Lassa Virus; Lassa virus pseudotype entry inhibition, cell reporter; Potency, µM (doses to about 37.9 µM), inactives show top-dose activity change, negative = inhibition, hits mostly inhibitors; 300,000 tested, 1.2% active; AID 540256, 2011; calls by dose curve; tested in HEK293 cells; further: potency means the concentration at half of the fitted maximal effect; on the % scale 0 is the no-effect control and ±100 the full control effect; nearly all actives have a fitted effect of over 50% in size
Shiga toxin inh: A qHTS for Small Molecule Inhibitors of Shiga Toxin; Vero cells, Shiga toxin protein synthesis inhibition reporter; inhibition, % at 38.7 µM; 290,000 tested, 9.2% active; AID 2315, 2010; in the data active means inhibition mostly above about 28%, no sharp cut-off; inactive means mostly below about 43%; further: 0% is about no effect
Cycloheximide cs: Cycloheximide Counterscreen for Small Molecule Inhibitors of Shiga Toxin. max response, %. cell reporter, cycloheximide protein synthesis inhibition counterscreen. 300,000 tested, 12% active; in the data active means max response mostly above about 13%, no sharp cut-off; inactive means mostly below about 14%; further: read at 38.3 µM for the half of the compounds with a filed dose; 0% is about no effect
The depositor's hits bear a star; i = inactive; ? = inconclusive; . = not tested or not shown; ! = not confirmed by another sample; [ ] = another dose, or the depositor's remark. The sample as a whole holds a higher share of hits than the screen did.

SMILES | Vaccinia Venus | Marburg entry inh | VACV mCherry inh | LASV entry inh | Shiga toxin inh | Cycloheximide cs
O=C(N/N=C/c1ccc(N2CCOCC2)cc1)c1ccc(O)cc1 | . | . | . | . | 72.9* | 36.6*
CCOC(=O)c1c(C)[nH]c(N=Nc2ccccc2Cl)c1C | . | 7.5% | . | . | 97.0* | 65.1*
Cc1ccc(C(=O)OCC(=O)Nc2c(Cl)cc(S(N)(=O)=O)cc2Cl)o1 | -4.0%[7.34 µM] | . | -0.5%[7.34 µM] | . | -2.8 | -2.2
CNCCNC[C@H](Cc1cccc2ccccc12)NCCc1ccccc1 | -12.5% | . | ? | . | . | .
Cc1cc(-c2nc3ncccc3o2)ccc1N | -3.0% | -9.8%[46.1 µM] | -20.0% | 10.8% | 84.6* | 44.5*
N#C/C(=C\c1ccc[nH]1)C(=O)NCC1CCCO1 (stereo not drawn) | -16.3% | ? | -25.7% | ? | 38.3 | 25.3*
O=C(COC(=O)c1cc(-c2cccs2)nc2ccccc12)NCc1ccco1 | 1.3% | -11.3% | -9.1% | 10.9% | 90.4* | 29.1*
O=C(NCc1ccccn1)Nc1ccc(Br)cc1Cl | -7.6% | ? | -7.5% | -5.6% | 135.9* | 63.3*
O=C(O)CN1C(=O)/C(=C\c2cc(Br)ccc2OCc2ccc([N+](=O)[O-])cc2)SC1=S | . | . | . | . | -4.6 | 2.2
c1ccc2c(OCCCCN3CCCC3)cccc2c1 | . | . | . | . | 12.7 | -0.8
CCCNC(=O)c1nnsc1S(=O)(=O)c1ccc(Cl)cc1 | 12.6µM* | ? | ? | 2.82µM* | 29.6 | 27.0*
Cc1ccc(C)c(NC(=O)C2CCN(c3nn4c(=O)cc(C)nc4s3)CC2)c1 | 0.0% | ? | -4.3% | ? | . | .
CCCCCCN1C[C@@H](n2cc(-c3ccc(F)cc3)nn2)[C@H](O)C[C@@H]1c1ccccc1 | -23.7% | . | i | . | . | .
CC(=O)Nc1ccc(C(=O)NNC(=O)c2cccc(C)c2)cc1 | -8.0% | -22.8% | -12.1% | 17.8% | 12.2 | 1.6
COc1ccccc1C(=O)NCCC(=O)NNC(=O)C1COc2ccccc2O1 (stereo not drawn) | -18.2% | -0.5% | i | -6.7% | . | .
CCN(C(=O)c1cc2cc(OC)ccc2oc1=O)c1cccc(C)c1 | . | 12.6% | . | -22.2% | -4.3 | 9.7
CCOC(=O)N1CCC2(CC1)OC(=O)C(C)=C2C(=O)NCc1cccc(OC)c1 | 5.4% | . | -8.9% | -10.7%[46.1 µM] | . | .
CCOC(=O)c1cccc(NC(=O)C2=C(C)C(=O)OC23CCCCC3)c1 | -4.2% | 11.7%[46.1 µM] | -5.0% | 5.9%[46.1 µM] | . | .
CCOC(=O)NN=C1C[C@@H](O)[C@@H](O)[C@@H]2[C@H]3C(=O)N(Cc4ccccc4)C(=O)[C@@H]3CC[C@@H]12 | . | 24.9%[14.2 µM] | . | . | . | .
COc1cccc(NC(=O)c2cccnc2)c1 | -8.7% | 19.3% | -16.4% | 1.0% | 31.1 | 31.6*
CC/C(Cc1ccccc1)=N\NC(=O)c1cc([N+](=O)[O-])cc([N+](=O)[O-])c1 | -11.1% | . | ? | . | -3.7 | 1.8
Cc1ccc(CNC(=O)NC2CCCCC2)cc1 | . | 17.3% | . | -24.0% | 55.5* | 16.0*
O=C(Nc1ccc(Cl)cc1F)c1cccc2ccccc12 | -7.9% | -0.7%[46.1 µM] | -22.0% | -9.0%[46.1 µM] | 33.7* | 26.5*
O=C(Nc1nc2c(s1)CCCC2)c1cc2n(n1)C(C(F)(F)F)CC(C1CC1)N2 (stereo not drawn) | -14.2% | ? | . | ? | 40.4 | 19.0*
Cc1ccc2c(Cl)c(C(=O)Nc3cccnc3)sc2c1 | -22.4% | ? | -26.4% | ? | 126.4* | 58.5*
SMILES | Vaccinia Venus | Marburg entry inh | VACV mCherry inh | LASV entry inh | Shiga toxin inh | Cycloheximide cs
CCc1ccc(NC(=O)C2CCN(C(=O)N3CC(CC)Oc4ccccc43)CC2)cc1 (stereo not drawn) | -17.7% | . | -4.8% | -10.3%[46.1 µM] | . | .
CCOC(=O)c1cn2nc(N3CCCC3)ccc2n1 | -11.3% | 3.55µM* | -2.3% | 1.41µM* | -11.2 | 7.8
O=C(/C=C/c1ccc2c(c1)OCCO2)c1ccccc1 | . | . | . | . | 74.2* | 42.2*
Cc1cccc2c1NC(=O)/C2=C\C(=O)c1cccs1 | -12.4% | ? | -18.4% | ? | -7.1 | 15.2*
Cc1ccc(NC(=O)c2cnc(SCC(=O)N3CCCc4ccccc43)n(C)c2=O)cc1 | -6.3% | . | i | 24.9%[46.1 µM] | . | .
O=C(NC(=S)Nc1ccc2c(c1)OCCO2)c1ccc(F)cc1Cl | . | -30.8% | . | -2.1% | 33.8* | 28.3*
O=C1N/C(=C\c2ccccc2)c2ccccc21 | -20.3% | ? | -13.0% | 9.8% | 56.6* | 27.4*
COc1ccc(Cc2nc3ccc(C(=O)N4CCCCC4CCO)cc3o2)cc1 (stereo not drawn) | -14.5%[7.34 µM] | . | i[7.34 µM] | . | 15.9 | 23.8
CC(NCC(O)COCCC12CC3CC(CC(C3)C1)C2)c1ccccc1 (stereo not drawn) | . | 11.6µM* | . | ? | -17.2 | -5.6
COc1cccc(-c2nn(-c3ccc(C)cc3)cc2C(=O)NCC(c2cccs2)N2CCOCC2)c1 (stereo not drawn) | -23.8% | ? | -26.9% | ? | . | .
NS(=O)(=O)c1ccc(NC(=O)CSC2CCCCC2)cc1 | -10.9% | 23.3% | -16.1% | -6.1% | 39.9 | 15.5
O=C(COC(=O)c1ccc(O)cc1)c1ccc2c(c1)OCCO2 | -8.1% | 27.6% | -12.6% | -17.1% | . | .
CCN(CC)CCNC(=O)c1ccc(NC(=O)c2ccc(COc3ccccc3)cc2)cc1 | -19.4% | ? | i | 16.1%[46.1 µM] | -7.4 | 29.0*
CN(C)c1ncnc2c1ncn2[C@H]1CN(Cc2ccc(Cl)cc2)C[C@@H](CO)O1 | 4.2% | . | -5.1% | . | . | .
Cc1nc2cc(NC(=O)C3COc4ccccc4O3)ccc2s1 (stereo not drawn) | -10.6% | 11.2%[46.1 µM] | i | -2.9%[46.1 µM] | 54.2* | 60.6*
NS(=O)(=O)c1ccc(N/N=C2/CCCCC2C2CCCCC2)c([N+](=O)[O-])c1 (stereo not drawn) | 15.8µM* | ? | 20µM* | ? | -5.4 | -5.9
O=C(/C=C/c1ccccc1[N+](=O)[O-])OCC(=O)c1ccccc1 | -0.2% | -0.9% | -1.4% | ? | 79.3* | 36.6*
Cc1ccc(O)c(C(=O)/C=C/c2ccc3c(c2)OCCO3)c1 | -18.6% | . | i | . | 141.6* | 32.9*
COc1ccc(-c2cc3c(=O)n(CC(=O)NCc4ccc(Cl)cc4)ncn3n2)cc1 | -16.1% | . | i | . | 13.8 | 3.6
COc1cc(C(=O)N2CCC(c3nc(-c4cccnc4)no3)CC2)cc(OC)c1OC | . | -14.7% | . | ? | -3.8 | -1.3
CCOc1ccc(CN2CCNC(=O)C2CC(=O)NCc2ccccn2)cc1 (stereo not drawn) | 2.1% | -8.3%[46.1 µM] | -3.5% | 10.3% | 7.1 | 36.5*
CCCN(CCC)S(=O)(=O)c1cccc(C(=O)Nc2ccc3c(c2)OCO3)c1 | . | . | . | . | -20.2 | 8.6
COc1ccccc1NS(=O)(=O)c1cc([N+](=O)[O-])ccc1N/N=C/c1c(C)[nH]c2ccccc12 | -5.1% | ? | -27.5% | ? | -19.8 | -4.9
COc1ccc(NC(=O)c2oc3ccccc3c2NC(=O)c2cc3ccccc3o2)cc1 | -17.5% | -11.8%[46.1 µM] | -24.0% | 0.6%[46.1 µM] | . | .
CC(C)(C)c1ccc(CSc2nc(N)cc(=O)[nH]2)cc1 | -22.7% | ? | -28.7% | -18.2% | 41.4* | 38.6*
O=Cc1ccccc1Oc1ccccc1 | -19.4% | 4.1% | . | -6.0% | 16.7 | 0.5
Cc1ccc(OCC(=O)OCc2cc(=O)n3nc(C4CCCCC4)sc3n2)cc1 | -11.2% | . | -18.5% | -2.6%[46.1 µM] | . | .

Screens from PubChem BioAssay.
